We go through eight molecules from PubChem BioAssay (NCI).

Test systems include NCI-H226 lung; NCI-H322M lung; HOP-62 NSCLC; NCI-H460 lung; HOP-92 NSCLC; NCI-H522 lung; A549/ATCC NSCLC; 786-0 renal; COLO 205 colon; DU-145 prostate; K-562 leukemia; MALME-3M melanoma; MDA-MB-231 breast; RXF 393 renal; SF-268 CNS; SF-295 CNS; SF-539 CNS; UACC-257 melanoma; M14 melanoma; HCT-15 colon.
Common to all, as to assay: NCI-60 one-dose screen, 48 h (100 = growth as untreated, 0 = no growth, -100 = all killed)
Holding throughout (conditions): 10 µM unless noted

Molecules are shown by their SMILES. The panel holds about 83,000 compounds, 20% with a hit somewhere; the sample as a whole holds those more often.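 Growth was measured after 48 h exposure to one concentration of compound in 96-well plates. Values under 10 count as active.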 Values without a mark were called inactive. Calls of active or inactive are those of the source.

With `COc1ccc(/C=N/NC(=O)c2[nH]c3ccc(Br)cc3c2-c2ccccc2)s1`, the growth in the test with NCI-H226 lung is 47.8%; in the test on NCI-H322M lung, 50.8%; in the test with HOP-62 NSCLC, 47.6%; in the test with NCI-H460 lung, 3.58% (active); in the test with HOP-92 NSCLC, 52.1%; in the test on NCI-H522 lung, -30.1% (active). Moreover, the growth in the test on A549/ATCC NSCLC was 31.5%; in the test with 786-0 renal, 11.4%; in the test with COLO 205 colon it was -55.8% (active); with DU-145 prostate, 20.4%; in the test with K-562 leukemia, 10.8%; in the test with MALME-3M melanoma it was 55.5%. Further, the growth in the test on MDA-MB-231 breast is 3.89% (active); in the test with RXF 393 renal it was 80.9%; in the test on SF-268 CNS, 39.7%; in the test on SF-295 CNS, 15.6%; in the test on SF-539 CNS, 1.16% (active); in the test on UACC-257 melanoma, 47%. The growth with M14 melanoma is 6.17% (active); in the test with HCT-15 colon it was 12%.
Take `COC(=O)C(C)NS(=O)(=O)/N=C1\NC(=O)NC1=C(Cl)Cl` (stereo not given): the growth with NCI-H226 lung was 106%; in the test with NCI-H322M lung, 102%; in the test on HOP-62 NSCLC, 111%; with NCI-H460 lung, 113%; with HOP-92 NSCLC it was 107%; in the test with NCI-H522 lung, 101%. In addition, the growth is 105% in the test with A549/ATCC NSCLC; 103% in the test with 786-0 renal; 115% in the test on COLO 205 colon; 109% in the test on DU-145 prostate; 104% in the test on K-562 leukemia; 99% in the test on MALME-3M melanoma. Moreover, the growth was 106% in the test with MDA-MB-231 breast; 124% in the test with RXF 393 renal; 98.2% in the test on SF-268 CNS; 103% with SF-295 CNS; 95.7% with SF-539 CNS; 99.7% with UACC-257 melanoma. Further, the figures for the growth in the test on M14 melanoma and in the test on HCT-15 colon were 94.7% and 102%, respectively.
On to `CS(=O)(=O)c1ccc(-c2nc3ccccn3c2-c2nc3ccc([N+](=O)[O-])cc3[nH]2)cc1`, for which the growth with NCI-H226 lung is 92.2%; with NCI-H322M lung, 92%; in the test on HOP-62 NSCLC, 105%; in the test with NCI-H460 lung it was 101%; with HOP-92 NSCLC, 93.7%; in the test on NCI-H522 lung, 92.4%. Besides, the growth in the test on A549/ATCC NSCLC is 99.8%; in the test on 786-0 renal, 101%; in the test on COLO 205 colon, 103%; in the test on DU-145 prostate, 99.8%; with K-562 leukemia it was 91.3%; in the test on MALME-3M melanoma it was 86%. Also, the growth in the test with MDA-MB-231 breast was 86.5%; with RXF 393 renal, 101%; with SF-268 CNS it was 94.1%; in the test on SF-295 CNS, 92.2%; in the test on SF-539 CNS it was 89.5%; in the test with UACC-257 melanoma, 106%. Further, the values for the growth in the test on M14 melanoma and in the test on HCT-15 colon were 97.3% and 97.1%, respectively.
As for `COc1cccc(-c2nn(-c3ccccc3)cc2-c2ccnc(N3CCN(C(=O)Nc4ccc(F)cc4)CC3)c2)c1`, the growth with NCI-H226 lung is 66.7%; in the test on NCI-H322M lung, 79.2%; with HOP-62 NSCLC, 102%; with NCI-H460 lung, 69.5%; with HOP-92 NSCLC, 63.1%; in the test with NCI-H522 lung, 36.2%. Moreover, the growth was 55.9% with A549/ATCC NSCLC; 68.1% in the test on 786-0 renal; 64.7% in the test with COLO 205 colon; 67.5% in the test with DU-145 prostate; 30.8% in the test with K-562 leukemia; 76.7% in the test on MALME-3M melanoma. In addition, the growth in the test with MDA-MB-231 breast was 52.6%; in the test on RXF 393 renal, 63.4%; with SF-268 CNS, 85.3%; in the test with SF-295 CNS it was 64.8%; in the test with SF-539 CNS, 66.9%; with UACC-257 melanoma, 85.8%. Moreover, the values for the growth in the test on M14 melanoma and in the test with HCT-15 colon were 32.4% and 35.8%, respectively.
For the molecule `CN(C)CCCOc1c2ccc(Cl)cc2nc2c1oc1ccccc12`, the growth in the test with NCI-H226 lung is -0.673% (active); in the test on NCI-H322M lung it was -13.1% (active); in the test with HOP-62 NSCLC it was 7.02% (active); in the test on NCI-H460 lung it was 7.64% (active); with HOP-92 NSCLC, -4.3% (active); in the test on NCI-H522 lung it was -39.6% (active). Besides, the growth in the test with A549/ATCC NSCLC is 10%; with 786-0 renal it was 6.22% (active); in the test on COLO 205 colon, -59.3% (active); in the test with DU-145 prostate it was 5.28% (active); with K-562 leukemia it was 0.751% (active); with MALME-3M melanoma, -81.2% (active). Besides, the growth was -7.6% (active) in the test on MDA-MB-231 breast; -66% (active) in the test with RXF 393 renal; -9.41% (active) in the test on SF-268 CNS; -19.2% (active) in the test with SF-295 CNS; -58.9% (active) in the test on SF-539 CNS; -18.5% (active) with UACC-257 melanoma. Also, the growth in the test with M14 melanoma was -84.2% (active); with HCT-15 colon it was -21.6% (active).
As for `O=C(CSc1nc2sc3c(c2c(=O)n1-c1ccc(Cl)cc1)CCCC3)NNC(=O)Nc1ccc(Cl)c(C(F)(F)F)c1`, the growth was 53.4% in the test on NCI-H226 lung; 52.2% in the test on NCI-H322M lung; 58.8% in the test with HOP-62 NSCLC; 11.8% in the test with NCI-H460 lung; -12.3% (active) in the test on HOP-92 NSCLC; 5.53% (active) in the test with NCI-H522 lung. Also, the growth in the test on A549/ATCC NSCLC was 34%; in the test with 786-0 renal it was 52.2%; in the test on COLO 205 colon, 53.4%; in the test on DU-145 prostate, 32.2%; with K-562 leukemia, 11.7%; in the test on MALME-3M melanoma, 22.5%. Further, the growth in the test with MDA-MB-231 breast was 61.2%; in the test with RXF 393 renal, 70.5%; in the test with SF-268 CNS, 67%; with SF-295 CNS, 9.82% (active); in the test on SF-539 CNS, 73.1%; in the test on UACC-257 melanoma, 46.5%. For the same molecule, the growth with M14 melanoma is 44%; with HCT-15 colon it was 24.5%.
Take `N#Cc1nc(-c2ccccc2)oc1N1CC[C@@H](CO)C1`: the growth with NCI-H226 lung is 94%; in the test with NCI-H322M lung, 93.8%; with HOP-62 NSCLC, 102%; in the test with NCI-H460 lung it was 99.7%; with HOP-92 NSCLC, 98.5%; in the test with NCI-H522 lung, 95.1%. In addition, the growth with A549/ATCC NSCLC is 101%; with 786-0 renal, 103%; in the test on COLO 205 colon, 106%; in the test with DU-145 prostate, 100%; in the test with K-562 leukemia, 96%; in the test with MALME-3M melanoma it was 110%. In addition, the growth in the test with MDA-MB-231 breast was 99.1%; in the test with RXF 393 renal it was 118%; with SF-268 CNS, 105%; in the test on SF-295 CNS it was 97.1%; in the test on SF-539 CNS, 102%; in the test on UACC-257 melanoma, 110%. Further, the growth is 103% with M14 melanoma and 100% with HCT-15 colon.
Consider `CC(=O)Nc1cc(F)cc(-c2ccc3[nH]cc(-c4ccccc4)c3n2)c1`, for which the growth with NCI-H226 lung was 30.9%; in the test on NCI-H322M lung it was 33.4%; with HOP-62 NSCLC, 3.09% (active); in the test on NCI-H460 lung it was 3.95% (active); in the test with HOP-92 NSCLC it was 0.206% (active); in the test with NCI-H522 lung, -67.6% (active). Besides, the growth is 20.1% with A549/ATCC NSCLC; 1.48% (active) in the test with 786-0 renal; -68.2% (active) in the test with COLO 205 colon; 39.8% in the test with DU-145 prostate; 0.935% (active) in the test with K-562 leukemia; -14.3% (active) with MALME-3M melanoma. Also, the growth with MDA-MB-231 breast is -3.42% (active); in the test with RXF 393 renal, -11.8% (active); in the test on SF-268 CNS, 41.3%; in the test on SF-295 CNS, -42.9% (active); in the test on SF-539 CNS, -28.5% (active); in the test on UACC-257 melanoma it was -29.3% (active). The growth in the test with M14 melanoma is -14.8% (active); in the test on HCT-15 colon, -60.8% (active).
